Rows were chosen to be rich in hits. Some 27% of all compounds tested hit in one or more screens of this group.
CYP2C19 inh – blockers of cytochrome P450 2C19 activity – biochemical, luminescence, ADME assay, primary screen | CYP2C19 Supersomes, luciferin-H EGE luminescence, 30 min | hit rate 21% among 96,000 | AID 778, 2007 | inhibition, % at 5 µM;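 active means CYP2C19 inhibition above a set limit at 5 µM in the primary screen, cut at about 50% in these data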;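 further: plate controls were negative control wells for no effect and 2.5 mM tranylcypromine positive control for full effect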
Cav3 T inh – Cav3.2 calcium influx blockers – cell-based, Fluo-4 calcium fluorescence, FDSS, MLSMR library, primary screen. Cav3.2-expressing cells; active compounds read low. hit rate 4% among 100,000. AID 449739, 2010. B-score at 10 µM;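 active means single-dose well whose peak fluorescence ratio is a statistical outlier from its plate by either plate-standardised score or position-corrected B-score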
CYP2C9 activ – human CYP2C9 activators, primary screen, biochemical, luminescence; Cytochrome P450 2C9 (Homo sapiens), P11712; recombinant CYP2C9, luciferin-H conversion; active compounds read high; factor 1 = untreated enzyme, 0 = blocked; activation factor at 5 µM; hit rate 1.4% among 96,000;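 active means activation factor of 2 or more for CYP2C9 at a 5 µM dose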;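 further: 0 = sulfaphenazole-blocked wells and 1 = vehicle-only wells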
Target sequence (P11712 whole entry, looked up): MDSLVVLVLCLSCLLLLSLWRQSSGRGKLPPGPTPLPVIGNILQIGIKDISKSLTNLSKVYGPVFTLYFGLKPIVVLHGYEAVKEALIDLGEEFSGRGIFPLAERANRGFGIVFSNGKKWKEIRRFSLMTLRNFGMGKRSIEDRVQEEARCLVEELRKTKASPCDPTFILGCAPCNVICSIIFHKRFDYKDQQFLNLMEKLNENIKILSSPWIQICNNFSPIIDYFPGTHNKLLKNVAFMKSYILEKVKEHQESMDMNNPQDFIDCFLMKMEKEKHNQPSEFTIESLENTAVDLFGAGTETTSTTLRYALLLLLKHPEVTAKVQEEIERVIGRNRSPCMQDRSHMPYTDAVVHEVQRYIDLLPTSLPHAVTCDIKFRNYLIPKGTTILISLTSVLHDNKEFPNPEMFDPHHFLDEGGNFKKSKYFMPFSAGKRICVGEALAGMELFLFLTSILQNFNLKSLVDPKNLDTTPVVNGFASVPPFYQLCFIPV
CYP2C9 inh – blockers of cytochrome P450 2C9 activity – biochemical, luminescence, ADME assay, primary screen. hit rate 20% among 96,000. inhibition, % at 5 µM. CYP2C9 Supersomes, luciferin-H conversion;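 active means blocking of liver enzyme CYP2C9 beyond about 50% at 5 µM, limit read from the data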
CYP2C19 activ – human CYP2C19 activators, primary screen, biochemical, luminescence; 96,000 tested, under 10 active; recombinant CYP2C19, luciferin-H EGE luminescence; active compounds read high; 0 = fully inhibited enzyme, 1 = untreated enzyme; Cytochrome P450 2C19 (Homo sapiens), P33261; activation factor at 5 µM;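 active means activation factor of at least 2 at 5 µM in the primary screen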;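 further: 0 = wells with 2.5 mM tranylcypromine and 1 = vehicle-only wells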
Active calls of the source: *.

What do the screens show for `CC1(C)CC(=O)C2=C(C1)OC(N)=C(C#N)C2C1C=CCCC1` (configuration not stated)?
CYP2C19 inh: 30; Cav3 T inh: 1.9; CYP2C9 activ: 0.4; CYP2C9 inh: 60*; CYP2C19 activ: 0.7

How did CS(=O)(=O)N(Cc1ccccc1)c1ccc(C(=O)N2CCOCC2)cc1 do in these assays?
CYP2C19 inh: 8; Cav3 T inh: 0.31; CYP2C9 activ: 0.7; CYP2C9 inh: 27; CYP2C19 activ: 0.9

Results for C=CCOc1ccc2c(c1)c(S(=O)(=O)c1ccc(C)cc1)cn2COC ?
CYP2C19 inh: 89*; Cav3 T inh: -1.8; CYP2C9 activ: 0.6; CYP2C9 inh: 37; CYP2C19 activ: 0.1

Results for CCCCN(Cc1ccco1)C(=O)c1cc2c(=O)[nH]c3ccc(C)cc3c2s1 ?
CYP2C19 inh: 50*; Cav3 T inh: -0.18; CYP2C9 activ: 0.3; CYP2C9 inh: 72*; CYP2C19 activ: 0.5

What do the screens show for `Cc1cc(C(=O)OCC(=O)NCCCN2CCCC2=O)c2ccccc2n1`?
CYP2C19 inh: 0; Cav3 T inh: 0.078; CYP2C9 activ: 1; CYP2C9 inh: -4; CYP2C19 activ: 1

How did CN(/N=C/c1ccncc1)C1=NS(=O)(=O)c2ccccc21 do in these assays?
CYP2C19 inh: 55*; Cav3 T inh: 3.3; CYP2C9 activ: 0.7; CYP2C9 inh: 33; CYP2C19 activ: 0.5

Results for Cc1ccc(C2CC(=O)NC(SCCC(C)C)=C2C#N)cc1 (configuration not stated) ?
CYP2C19 inh: 41; Cav3 T inh: -0.55; CYP2C9 activ: 0.4; CYP2C9 inh: 56*; CYP2C19 activ: 0.6

How did Cc1nnc2c3ccccc3c(-c3ccccc3)nn12 do in these assays?
Cav3 T inh: 1.4

How did CCOc1ccccc1N(CC(=O)OC)S(=O)(=O)c1ccccc1 do in these assays?
CYP2C19 inh: 51*; Cav3 T inh: -2.9; CYP2C9 activ: 0.3; CYP2C9 inh: 71*; CYP2C19 activ: 0.5

What do the screens show for `CCOC(=O)c1csc(NC(=O)c2ccc(S(=O)(=O)N(CC)CC)cc2)n1`?
Cav3 T inh: 0.27

Results for CCC(=O)n1nc(-c2ccc(OC)cc2)nc1SC ?
Cav3 T inh: 0.83

What do the screens show for `Cc1cc(C(=O)CSc2nc3ccccc3o2)c(C)n1CC1CCCO1` (configuration not stated)?
CYP2C19 inh: 27; Cav3 T inh: -0.58; CYP2C9 activ: 1; CYP2C9 inh: 1; CYP2C19 activ: 0.7

What do the screens show for `Cc1cc(=O)oc2c(N)c(O)ccc12`?
CYP2C19 inh: -11; Cav3 T inh: 0.37; CYP2C9 activ: 1; CYP2C9 inh: -2; CYP2C19 activ: 1.1

What do the screens show for `COc1ccc(-n2c(O)c(/C=N/n3cnnc3)c3ccccc3c2=O)cc1`?
CYP2C19 inh: -7; Cav3 T inh: -0.74; CYP2C9 activ: 0.3; CYP2C9 inh: 75*; CYP2C19 activ: 1.1

What do the screens show for `Clc1ccc(SCc2cn3ccsc3n2)cc1`?
CYP2C19 inh: 53*; Cav3 T inh: -2.5; CYP2C9 activ: 1.2; CYP2C9 inh: -20; CYP2C19 activ: 0.5

How did CC(C)(C)NC(=O)Cn1c(SCC(N)=O)nc2ccccc21 do in these assays?
CYP2C19 inh: -18; Cav3 T inh: 0.015; CYP2C9 activ: 1.2; CYP2C9 inh: -16; CYP2C19 activ: 1.2

Results for CCN(CC)c1ccc(C(=O)OCC(=O)NC2CCCCC2C)cc1 (configuration not stated) ?
CYP2C19 inh: 49; Cav3 T inh: -0.96; CYP2C9 activ: 1.3; CYP2C9 inh: -26; CYP2C19 activ: 0.5

How did Cc1ccc(NC(=O)CSc2n[nH]c(-c3ccncc3)n2)cc1 do in these assays?
CYP2C19 inh: 62*; Cav3 T inh: 0.97; CYP2C9 activ: 0.1; CYP2C9 inh: 94*; CYP2C19 activ: 0.4

How did CCCc1cc2c(cc1NC(=O)c1ccc(C)cc1)OCO2 do in these assays?
CYP2C19 inh: 98*; Cav3 T inh: -0.7; CYP2C9 activ: 0.6; CYP2C9 inh: 41; CYP2C19 activ: 0

Results for O=[N+]([O-])c1ccc(C2CCCC/C2=N/OCc2ccc(F)cc2)c([N+](=O)[O-])c1 (configuration not stated) ?
CYP2C19 inh: 34; Cav3 T inh: -5.4*; CYP2C9 activ: 0.7; CYP2C9 inh: 25; CYP2C19 activ: 0.7

How did O=C(Nc1ccc(Cc2ccncc2)cc1)c1ccc(Br)o1 do in these assays?
CYP2C19 inh: 87*; Cav3 T inh: 0.0018; CYP2C9 activ: 0; CYP2C9 inh: 97*; CYP2C19 activ: 0.1

How did CCN(CCNS(=O)(=O)c1ccc2[nH]c(=O)sc2c1)c1ccccc1 do in these assays?
CYP2C19 inh: 100*; Cav3 T inh: -2.6; CYP2C9 activ: 0.8; CYP2C9 inh: 24; CYP2C19 activ: 0

Results for COc1ccccc1-c1nnc(NC(=O)c2ccccc2F)o1 ?
CYP2C19 inh: -4; Cav3 T inh: -0.67; CYP2C9 activ: 0.4; CYP2C9 inh: 64*; CYP2C19 activ: 1

How did O=C(CSc1nnc(COc2ccccc2)n1Cc1ccco1)Nc1ccc2c(c1)OCCO2 do in these assays?
CYP2C19 inh: -2; Cav3 T inh: -1.6; CYP2C9 activ: 0.9; CYP2C9 inh: 11; CYP2C19 activ: 1

What do the screens show for `O=C(Nc1ccc2nsnc2c1)c1cccs1`?
CYP2C19 inh: 55*; Cav3 T inh: -0.97; CYP2C9 activ: 0.8; CYP2C9 inh: 22; CYP2C19 activ: 0.4

What do the screens show for `CCOC(=O)c1c(C)oc(/N=C/c2ccccc2O)c1C#N`?
CYP2C19 inh: 13; Cav3 T inh: 0.45; CYP2C9 activ: 0.7; CYP2C9 inh: 29; CYP2C19 activ: 0.9

Results for O=C1c2ccccc2C(=O)N1CCCc1nc2ccccc2c(=O)n1Cc1ccco1 ?
CYP2C19 inh: 7; Cav3 T inh: 0.76; CYP2C9 activ: 0.9; CYP2C9 inh: 14; CYP2C19 activ: 0.9

What do the screens show for `O=C(Nc1ccc(-c2nc3ccccc3o2)cc1)c1ccc2c(c1)OCO2`?
CYP2C19 inh: 7; Cav3 T inh: -4.4; CYP2C9 activ: 0.9; CYP2C9 inh: 15; CYP2C19 activ: 0.9

Results for CC(C)OCC(O)CS(=O)Cc1ccccc1 (configuration not stated) ?
CYP2C19 inh: 10; Cav3 T inh: 0.9; CYP2C9 activ: 1.1; CYP2C9 inh: -12; CYP2C19 activ: 0.9

What do the screens show for `Cc1c(/C=N/n2cnnc2)c2ccccc2n1CCOc1ccccc1`?
CYP2C19 inh: 79*; Cav3 T inh: -0.67; CYP2C9 activ: 0.5; CYP2C9 inh: 45; CYP2C19 activ: 0.2

Results for CCc1ccc2[nH]c(=O)c(CN(CCN(C)C)C(=O)Nc3ccccc3OC)cc2c1 ?
CYP2C19 inh: 16; Cav3 T inh: 1.6; CYP2C9 activ: 0.9; CYP2C9 inh: 12; CYP2C19 activ: 0.8

How did CCO[C@H]1OC(C(=O)N2CCN(Cc3ccc4c(c3)OCO4)CC2)=C[C@@H](C2CC2)[C@@H]1CCCO do in these assays?
Cav3 T inh: 1

How did NC(=O)CC(NC(=O)c1ccccc1)c1ccc(NCCc2ccc(F)cc2)c([N+](=O)[O-])c1 (configuration not stated) do in these assays?
Cav3 T inh: 0.54
